Consider 20 molecules from PubChem BioAssay (NCI).

This is part of a sample that, as a whole, favours compounds with a hit. Of some 79,000 tested, about 15% had one in any assay. Values without a mark were called inactive. The source made the active and inactive calls. Rule as the data show it: active = growth inhibition above about 70%; inactive = the rest.

Test [1] in a line: NCI Yeast Anticancer Drug Screen. Data for the rad50 strain (AID 155).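 Also: 0% = growth of vehicle-only cultures of the same strain.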 To be noted: S. cerevisiae rad50 strain growth inhibition; at 50.0 µM; active compounds read high. In short, it runs like this:
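Genetically altered yeast (DNA repair pathway); compound treatment; growth inhibition vs vehicle ctrl.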

Test [2] can be described thus: NCI Yeast Anticancer Drug Screen. Data for the mec2-1 strain (AID 157). The conditions noted are these: S. cerevisiae mec2-1 strain, at 50.0 µM, active compounds read high. In short, it runs like this: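 Cells of the genetically defined mec2-1 yeast strain are incubated with test compound. Inhibition of growth is calculated against vehicle-treated controls.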
Test [3] is described as follows: NCI Yeast Anticancer Drug Screen. Data for the sgs1 mgt1 strain (AID 161).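 Also: 0% = growth of cultures given vehicle only.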 The conditions noted are these: S. cerevisiae sgs1 mgt1 strain, at 50.0 µM, active compounds read high. In short, it runs like this:
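Read-out: growth inhibition vs vehicle controls. Cells: mutant yeast strain deficient in DNA damage repair.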

A short description of test [4]: NCI Yeast Anticancer Drug Screen. Data for the cln2 rad14 strain (AID 165).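 Also: 0% = growth equal to vehicle treated cultures.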 To be noted: S. cerevisiae cln2 rad14 strain, at 50.0 µM, active compounds read high. In short, it runs like this:
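The screen exposed genetically defined yeast (cln2 rad14) to test compounds and scored growth inhibition relative to vehicle-treated controls.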

Test [5] is described as follows: NCI Yeast Anticancer Drug Screen. Data for the bub3 strain (AID 167). The conditions noted are these: S. cerevisiae bub3 mutant strain, at 50.0 µM, active compounds read high. In short, it runs like this: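 Yeast carrying a defined mutation is treated with each compound, and growth is compared with that of vehicle-exposed cells to give inhibition.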
The nature of test [6]: NCI Yeast Anticancer Drug Screen. Data for the mlh1 rad18 strain (AID 175). The conditions noted are these: S. cerevisiae mlh1 rad18 strain growth inhibition; at 50.0 µM; active compounds read high. In short, it runs like this:
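Compound-treated yeast growth, normalised to vehicle controls. Strain bears defined DNA repair mutations.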

Turning to `CC12C3CC4C5CC(C(C53)[C@@H]1NCc1ccccc1)C42` (stereo not given in full), the growth inhibition in test [1] is 44.8%; in test [2] it was 6.8%; in test [3], 19.2%; in test [4], 35.4%; in test [5], 32.9%; in test [6] it was 21.9%.

In the case of `COc1cc(OC(=O)/C=C2/CCC(=O)O2)c2c(c1)OC1OC(=O)CC21` (stereo not given), the growth inhibition in test [1] is 13.6%; in test [2], -4.95%; in test [3], 13.8%; in test [4] it was -3.4%; in test [5], -1.9%; in test [6] it was 15.8%.

As to `Cc1cc(N=Cc2cccs2)cc(Cl)c1O`, the growth inhibition in test [1] is 21.7%; in test [2] it was 14.4%; in test [3] it was 5.05%; in test [4] it was 12.2%; in test [5] it was 41.8%; in test [6], 24.8%.

In the case of `COc1cc(/C=C/C=C2\CCC/C(=C\C=C\c3ccc(O)c(OC)c3)C2=O)ccc1O`, the growth inhibition is 14.4% in test [1]; -0.05% in test [2]; 11.2% in test [3]; 19.3% in test [4]; 10.8% in test [5]; 14.2% in test [6].

For `COc1cc(/C=C/C(=O)OCCc2ccccc2)ccc1O`, the growth inhibition in test [1] was 74.8% (active); in test [2], 82% (active); in test [3], 90.2% (active); in test [4], 89% (active); in test [5] it was 90.1% (active); in test [6] it was 61%.

Turning to `Brc1ccc(C(c2ccc(Br)cc2)C(Br)(Br)Br)cc1`, the growth inhibition was 2.8% in test [1]; 3.75% in test [2]; 1.9% in test [3]; -12.9% in test [4]; 1.5% in test [5]; 8.2% in test [6].

As to `CCC12CCCN(Cc3ccccc3)C1c1c([nH]c3ccccc13)C(C(=O)OC)C2` (stereo not given), the growth inhibition in test [1] was 11.8%; in test [2], -2.25%; in test [3], 17.6%; in test [4], 13.7%; in test [5], -0.25%; in test [6], 2.3%.

For the molecule `COC1CC(OC2C(C)OC(OC3C(C)OC(OC4C(C)OC(O[C@H]5CC[C@@]6(C)C(=CC[C@]7(O)[C@@H]6C[C@@H](OC(=O)/C=C/c6ccccc6)[C@@]6(C)[C@]7(O)CC[C@@]6(O)C(C)=O)C5)CC4OC)CC3OC)CC2OC)OC(C)C1O` (stereo not given in full), the growth inhibition is 31% in test [1]; 19.2% in test [2]; 5.35% in test [3]; 25.9% in test [4]; 7.15% in test [5]; -27.6% in test [6].

Consider `CCC[CH2][Ge]([Cl])([Cl])[CH2]CCC`, for which the growth inhibition was 28.6% in test [1]; 30.8% in test [2]; 30.9% in test [3]; 14.9% in test [4]; 40.9% in test [5]; 33.4% in test [6].

Turning to `C=CCCC(=O)CC(=O)OCC`, the growth inhibition in test [1] was -25.1%; in test [2], -22.7%; in test [3], -10.7%; in test [4], 10.3%; in test [5], -8%; in test [6], 6.15%.

As to `CC(C)=C1CC(=O)NC1=O`, the growth inhibition was -10.8% in test [1]; 17.1% in test [2]; -3.2% in test [3]; 6.35% in test [4]; -6.05% in test [5]; 0.55% in test [6].

As to `COc1cc2c(cc1OC)-c1c(C)c3ccc(OC)c(NCCO)c3c[n+]1CC2`, the growth inhibition in test [1] is -43.2%; in test [2], -10%; in test [3], -29.7%; in test [4] it was -17%; in test [5] it was -0.4%; in test [6] it was -8.3%.

`CCOC(=O)C(C(=O)OCC)C(c1ccccc1)c1ccccc1OC` (stereo not given): the growth inhibition in test [1] is 6.9%; in test [2], 12%; in test [3] it was 4.15%; in test [4] it was 17%; in test [5], 12.3%; in test [6], -9.55%.

Regarding `NCCNCCCNCCN`, the growth inhibition is 7.85% in test [1]; -2.4% in test [2]; 7.95% in test [3]; -2.45% in test [4]; 27.4% in test [5]; 6.45% in test [6].

On to `Cc1cc(O)c2c(c1)C[C@@H](O)C1=C2C(=O)c2c(O)ccc(OC3CC(O)C(OC4CC(OC5CCC(OC6CC(O)C(OC7CC(OC8CCC(O)C(C)O8)C(O)C(C)O7)C(C)O6)C(C)O5)C(O)C(C)O4)C(C)O3)c2C1=O` (stereo not given in full), for which the growth inhibition in test [1] is 88.5% (active); in test [2] it was 90.6% (active); in test [3] it was 90.1% (active); in test [4], 84.8% (active); in test [5] it was 86.6% (active); in test [6] it was 88.5% (active).

`COC(=O)C(N)C(C)C` (stereo not given): the growth inhibition in test [1] is 13.8%; in test [2] it was 9.15%; in test [3], -10.3%; in test [4], -6.9%; in test [5], 4.55%; in test [6], 0.35%.

Turning to `N#CC(C(=O)O)=C1CCCCCC1`, the growth inhibition was 2.4% in test [1]; -1% in test [2]; 3.7% in test [3]; -1.8% in test [4]; 5.5% in test [5]; -0.8% in test [6].

On to `Cc1nc(-c2nc(C)c(C(=O)NNC(=O)C[n+]3ccccc3)s2)sc1C(=O)NNC(=O)C[n+]1ccccc1`, for which the growth inhibition in test [1] was 21.9%; in test [2], 10.6%; in test [3] it was 52%; in test [4], -20.9%; in test [5] it was 0.2%; in test [6], 14.4%.

With `Cc1cc2c(cc1C)N1C(Cl)=C3CCCCC3=C(C#N)C1N2` (stereo not given), the growth inhibition was 30.7% in test [1]; 30.4% in test [2]; 20.5% in test [3]; 28.3% in test [4]; 13.9% in test [5]; -8.95% in test [6].

In the case of `CN(C)Cc1cc(C(C)(C)C)ccc1-c1ccc(C(C)(C)C)cc1CN(C)C`, the growth inhibition in test [1] is -42.4%; in test [2], -17.6%; in test [3], -39.5%; in test [4], 12.6%; in test [5] it was -31.2%; in test [6], -30.9%.
